Measured values reported in PubChem BioAssay AID504467 (National Center for Advancing Translational Sciences (NCATS), 2011).
About 7,700 (2.3%) of roughly 330,000 compounds were called active. Another 26% or so got no clear call; they are omitted. Calls come from the whole dose curve; as a rule, active = well fitted inhibition curve with a large enough effect; inconclusive = small, poorly fitted or top-dose-only effect, or effect the other way; inactive = flat fitted curve, though single readings scatter. This excerpt belongs to a sample that is enriched for actives.

assay: qHTS screen for small molecules that inhibit ELG1-dependent DNA repair in human embryonic kidney (HEK293T) cells expressing luciferase-tagged ELG1; conditions: HEK293T ELG1-luciferase reporter, luminescence, 16 h, DNA damage induced by 5-fluorouridine; series mostly up to 46.1 µM; activity change, negative = inhibition: at the top concentration; note: nearly all actives have a fitted effect of over 55% in size
Source text: NIH Molecular Libraries Probe Production Network [MLPCN] NIH Chemical Genomics Center [NCGC] MLPCN Grant: 1 R03 MH092164-01 Assay Provider: Kyungjae Myung, NHGRI, NIH Keywords: MLPCN, qHTS, NCGC, genotoxicity, cancer Assay Overview: Cancer cells divide rapidly compared to normal cells in the body. During cell division, cancer cells need to duplicate their genome by DNA replication. The failure of genome duplication leads to cancer cells' death. Therefore, inhibitors of DNA replication could specifically kill cancer cells. Based on this concept, many chemotherapeutic agents were developed and have been used to treat cancer patients. However, there are a limited number of agents available in the clinical setting, and some of those that do exist have low efficacy and severe side effects. Therefore, if we can find the compounds that effectively block DNA replication either by directly damaging DNA or by inhibiting other cellular mechanisms, the options for cancer treatment will be broadened. With this in mind, we developed a quantitative high-throughput ELG1-luciferase reporter gene assay. Small molecules that specifically block ELG1 function in response to DNA damage can be identified by monitoring the suppression of luciferase activity. Since ELG1 defines a pathway for repairing DNA damage, agents blocking ELG1 function can be used to sensitize cancer cells to chemotherapeutic agents whose mechanism of action involves the induction of DNA damage.
Assay Protocol Summary: For genotoxicity screening, 2,000 cells in 4 uL/well were dispensed into white, solid-bottom 1536-well plates using a solenoid-based dispenser. Following transfer of 1 uL 5-Fluorouridine and 23 nL compound or DMSO vehicle by a pin tool, the plates were incubated 16 hr at 37 °C and 5% CO2. 5 ul ONE-Glo (Promega) was then added to each plate and following a 30 min incubation at room temperature, luciferase activity was quantified on a ViewLux CCD-based plate reader.
% is set by controls: 0 for no effect and ±100 for the full control effect; potency is the fitted concentration of half-maximal effect.

Row | Structure (SMILES) | activity change, negative = inhibition | Potency
1 | Cc1cccc(NS(=O)(=O)c2ccc(C)c(C(=O)NCc3cccnc3)c2)c1 | -4.62% (inactive) | 
2 | COc1ccccc1-n1cnc2cc(C(=O)NCC3CCCO3)ccc21 (stereo not drawn) | 11.5% (inactive) | 
3 | Cc1cc(C)c(C)c(S(=O)(=O)N2CCN(C(=O)c3ccc4c(=O)n5c(nc4c3)CCC5)CC2)c1C | -26.1% (inactive) | 
4 | Cc1ccc(CN2CC(C(=O)N3CCN(S(=O)(=O)c4ccccc4)CC3)CC2=O)cc1 (stereo not drawn) | 3.98% (inactive) | 
5 | O=C1c2ccccc2[C@@H]2C[C@@H](O)[C@H](Nc3ccccc3Cl)CCN12 | -12.1% (inactive) | 
6 | COC(=O)Cc1ccc(OC(=O)C2CCN(S(=O)(=O)c3ccc(OC)c(OC)c3)CC2)cc1 | 22.6% (inactive) | 
7 | Cc1cccc(N(Cc2ccccc2)C(=O)c2cc(S(=O)(=O)N3CCOCC3)ccc2F)c1 | -24.2% (inactive) | 
8 | CS(=O)(=O)c1ccc2nc(NC(=O)C3CCCCC3)sc2c1 |  | 3.66 µM (active)
9 | COc1ccc(CCNc2nc(C)cc(C)n2)cc1OC | -0.316% (inactive) | 
10 | O=C(Cn1ccc2cc(S(=O)(=O)N3CCCC3)ccc21)NCc1ccccc1 | 14.6% (inactive) | 
11 | O=C(c1ccccc1)N1CCN(C(=O)c2cc3nc(-c4ccccc4)cc(C(F)(F)F)n3n2)CC1 |  | 7.3 µM (active)
12 | COc1cccc(/C=N/Nc2ncc(C(F)(F)F)cc2Cl)c1O | 15.3% (inactive) | 
13 | CCN1CCN(C2CCCCC2NS(=O)(=O)c2ccc(Cl)cc2)CC1 (stereo not drawn) | 10.8% (inactive) | 
14 | O=C(Nc1ccc(N2CCN(C(=O)c3cccs3)CC2)cc1)c1cccnc1Cl | -11.4% (inactive) | 
15 | COc1cccc2c(N/N=C/c3ccco3)cc(C)nc12 | 17.8% (inactive) | 
16 | CCCCn1c(N)c(N(CCOC)C(=O)c2oc3ccc(OC)cc3c2C)c(=O)[nH]c1=O | 12.6% (inactive) | 
17 | COC(=O)c1cccc(C(=O)N2CCC(CCC(=O)NCc3ccc(F)cc3)CC2)c1 | -2.27% (inactive) | 
18 | CC(C)(C)OC(=O)C[C@@H]1C/C=C\C[C@@H](CC(=O)N[C@@H](CO)Cc2ccccc2)C(=O)N2CCC[C@H]2COC1=O | -0.459% (inactive) | 
19 | COc1cccc(C2CC(c3ccccc3)=NN2S(=O)(=O)c2ccccc2)c1OC (stereo not drawn) | -10.5% (inactive) | 
20 | Nc1c(Cl)cc(-c2csc(N3CCCC3c3nc4cc(Cl)c(Cl)cc4n3CCOCCO)n2)cc1Cl (stereo not drawn) | -9.47% (inactive) | 
21 | O=S1(=O)CCC(NC(=S)SCc2ccccc2Br)C1 (stereo not drawn) | 15.4% (inactive) | 
22 | COc1ccc(CCNC(=O)CSCc2ccc(Br)cc2)cc1OC | -25.8% (inactive) | 
23 | O=c1c2cc(Br)ccc2nc(-c2cccc(Cl)c2)n1O |  | 18.3 µM (active)
24 | O=C(COC(=O)CN1C(=O)C2CCCCC2C1=O)Nc1ccc(F)c(F)c1F (stereo not drawn) | 0% (inactive) | 

Row | Structure (SMILES) | activity change, negative = inhibition | Potency
25 | O=C(CN1CCCCCC1)Nc1ccc(S(=O)(=O)N2CCCCC2)cc1 | 0.957% (inactive) | 
26 | COCCN1C(=O)C(=O)/C(=C(/O)c2ccc(S(=O)(=O)N3CCCCC3)cc2)C1c1ccc(OC)c(OC)c1 (stereo not drawn) | 6.1% (inactive) | 
27 | Cc1ccc(Nc2ccc(C(N)=O)cc2[N+](=O)[O-])cc1 | -8.38% (inactive) | 
28 | C/C(=N/NC(=O)c1ccncc1)c1ccc2c(c1)OCO2 | 0% (inactive) | 
29 | O=C(c1cccs1)N(Cc1cc2ccccc2[nH]c1=O)CC1CCCO1 (stereo not drawn) | 18.7% (inactive) | 
30 | COc1ccc2c(c1)C(NS(=O)(=O)OCC(Cl)(Cl)Cl)CCC2 (stereo not drawn) | 28.9% (inactive) | 
31 | COc1ccc(-c2nn(C)c(=O)c3ccccc23)cc1CNC(=O)C1CCCCC1 |  | 20.6 µM (active)
32 | COC(=O)c1ccc(C(=O)NC2CC(C)(C)Cc3c2cnn3-c2ccc(F)cc2)nc1 (stereo not drawn) | 7.96% (inactive) | 
33 | Cn1cccc1C(=O)OCC(=O)NCCc1ccccc1 | 0% (inactive) | 
34 | CCN(CC(=O)Nc1ccccc1C(=O)NC1CC1)Cc1cccs1 | 27.6% (inactive) | 
35 | CC(Sc1nn(-c2ccc(Cl)cc2)c(=S)s1)C(=O)NCC1CCCO1 (stereo not drawn) | -2.87% (inactive) | 
36 | CCNS(=O)(=O)c1ccc(CCC(=O)N2CCN(c3cc(Cl)ccc3C)CC2)cc1 |  | 11.6 µM (active)
37 | Cc1ccc(-c2cc(C(=O)NC3CCN(Cc4ccccc4)CC3)c3ccccc3n2)cc1 | 11.4% (inactive) | 
38 | Cn1c(Cc2cccc3ccccc23)nnc1SCC(=O)N1CCN(c2cccc(Cl)c2)CC1 |  | 18.4 µM (active)
39 | CCCN(CC(=O)Nc1ccccc1C)C(=O)c1cc(=O)[nH]c2ccccc12 | 23.1% (inactive) | 
40 | Cn1c(=O)c2c(nc(NCCc3ccccc3)n2Cc2ccccc2)n(C)c1=O |  | 23.1 µM (active)
41 | Cc1cc(C)c(-c2csc(NC(=O)CCCc3nc4ccccc4c(=O)[nH]3)n2)c(C)c1 |  | 5.17 µM (active)
42 | COc1ccc(-c2cc(C(F)(F)F)nc(S(C)(=O)=O)n2)cc1OC |  | 20.6 µM (active)
43 | Cc1ccc(NC(=O)C2CCN(S(=O)(=O)c3ccc4c(c3)NC(=O)CO4)CC2)cc1C | -9.24% (inactive) | 
44 | Cc1noc(C)c1C(=O)OC(C)C(=O)Nc1ccc2c(c1)OCO2 (stereo not drawn) | 0.0047% (inactive) | 
45 | Cc1cccc(Cn2c(N3CCN(c4ccccc4)CC3)nc3c2c(=O)n(C)c(=O)n3C)c1 | -5.25% (inactive) | 
46 | COc1cccc(-n2c(SCC(=O)NC3CCS(=O)(=O)C3)nc3ccccc3c2=O)c1 (stereo not drawn) | 6.94% (inactive) | 
47 | O=C(NC1CCCC1)C(c1ccco1)N(C(=O)c1ccco1)c1ccc(F)cc1 (stereo not drawn) | -2.68% (inactive) | 
48 | COc1ccc(C(=O)c2c3ccc([N+](=O)[O-])cc3[n+]([O-])n2CCCN)cc1 | -19.9% (inactive) | 
